We go through 75 compounds from PubChem BioAssay AID1347430 (National Center for Advancing Translational Sciences (NCATS), 2020).

Where “and” joins values, the source holds several entries; their conditions need not be identical. Identical values can stand only once. About 130 (0.14%) of roughly 91,000 compounds were called active. Where a call stands in place of a potency, no number is given. Not shown: some 3% with an inconclusive outcome. The call rests on the fitted dose curve; in most records, active means well fitted inhibition curve with a large enough effect; inconclusive means small, poorly fitted or top-dose-only effect; inactive means flat fitted curve, though single readings scatter. The full list was thinned out, with actives kept by preference. More than one record can exist for a structure, and the calls need not agree.
Potency means the concentration at half of the fitted maximal effect.

The assay relates to Uracil-DNA glycosylase. Description: Primary qHTS assay for inhibitors of Activation Induced Cytidine Deaminase (AID): UDG Counterscreen signal. Further: nearly all actives have a fitted effect of over 65% in size. The note with it: FRET deamination/UDG coupled assay, UDG read, 4 h; series mostly up to 115 µM. An excerpt:
Assay Provider (PI) Patricia Gearhart Ph.D.
National Institute on Aging
National Institute of Health (NIH), Bethesda, MD
Assay Provider (PI) Rahul Kohli Ph.D.
Perelman School of Medicine
University of Pennsylvania, Philadelphia, PA
Activation-Induced Deaminase (AID) is a cytosine deaminase which converts cytosine into uracil within stretches of ssDNA. The presence of uracil in DNA initiates a cascade of mutagenic DNA repair to introduce point mutations and DNA double strand breaks. Specific targeting of AID to the immunoglobulin heavy chain loci (Igh) promotes mutagenesis in the antibody variable region for somatic hypermutation (SHM) or switch regions leading to class switch recombination (CSR). However, AID also plays a role in accumulating unnecessary mutations across the genome. Mis-targeting of AID results in the initiation of tumor development and leads to greater drug resistance among cancer cells when continually expressed. To identify an AID inhibitor, a small molecule library will be screened in collaboration with NCATS core facility at NIH. To confirm biological function, inhibitors will be examined in an in vitro murine B-cell activation assay and subsequent secondary validation screens. Top molecules will be further screened to identify inhibitory efficacy against a wild type primary splenocytes assay. Using these approaches, we hope to identify a small molecule with great efficacy and low toxicity for use as a molecular probe to further characterize AID's intricacies, or even as a therapeutic.
A FRET based analysis of cytosine deamination, was developed to identify potential inhibitors of AID catalytic activity. This screen has two signal output, Read 1 evaluates the AID inhibition response. The second readout (Read 2) evaluates UDG response and is uses as a counterscreen to exclude false positive inhibitors. Inhibition in AID and inactivity in the UDG signal is the desired outcome for this assay.
SEQUENCE No. (e.g., 1, 2, 3, etc.); […] (e.g., Cells, Incubation, Reagent, etc.); VALUE; DESCRIPTION
1a; Reagent; 3 uL; [4/3x] 1 uM AID/2.67 U/mL UDG
1b; Reagent; 3 uL; 2 U/mL UDG
1c; Reagent; 3 uL; 1 uM AID
2a; Compound; 46 nL; Follow-up plates (0.64 uM - 10 mM)
2b; Control; 46 nL; ATA ([…] - 10 mM)
3; Time; 10 min; incubation at room temperature
5; Time; 4 hr; incubation at room temperature
6; Reagent; 4 uL; [2x] 250 mM NaOH
7; Time; 15 sec; centrifuge at 1000 rpm
8; Time; 30 min; incubation at room temperature
9a; Detection; fluorescence (Read 1: AID); EnVision (PerkinElmer) plate reader, 540 excitation and 590 emission filters
9b; Detection; fluorescence (Read 2: UDG); EnVision (PerkinElmer) plate reader, 560 excitation and 665 emission filters
NOTES (numbers refer to sequence above)
1a; Reagents were dispensed in a medium-binding black solid-bottom Greiner plates (789176F) using a BioRptr liquid dispenser. Dispense 3 uL of [4/3x] 1 uM AID (provided by Kohli lab) and [4/3x] 2 U/mL UDG (NEB M0280L) into columns 1, 2, 5 to 48.
1b; Dispense 3 uL of [4/3x] 2 U/mL UDG into column 3.
1c; Dispense 3 uL of [4/3x] 1 uM AID into column 4.
2a; Compound (7-points [uM] (0.64; 3.2; 16; 80; 400; 2,000; 10,000; 20,000) double pin-transferred (Dip Factor = 2) using the Kalypsys (Wako USA) pintool equipped with a 1536 pinhead for a final concentration range of 7.32 nM - 114 uM.
2b; 10 mM Aurintricarboxylic Acid (Sigma A1895) (ATA, 8-point, n = 2, 1:2.5 dilution in column 2) double pin-transferred (Dip Factor = 2) using the Kalypsys (Wako USA) pintool equipped with a 1536 pinhead for a [final] range of 186 nM - 114 uM.
3; Room temperature incubation.
4; Dispense 1 uL of substrate mixture from the Kohli lab [4x] […] DJC20 and [4x] 250 nM DJC23 into columns 1 to 48 .
5; Room temperature incubation.
6; Dispense 4 uL of substrate mixture [2x] 250 mM NaOH into columns 1 to 48.
7; Centrifugation step to remove bubbles.
8; Room temperature incubation
9a; Fluorescence signal (column label AID) was read using the EnVision plate reader. […]
Background: In qHTS, concentration-response curves come from the screen itself.
`O=C(COC(=O)Cc1n[nH]c(=O)c2ccccc12)NCC1CCCO1` (stereo not given): the Potency result was “inactive”.

In the case of `Clc1cccc(-n2ncc3c(NCCc4ccccc4)ncnc32)c1`, the Potency entry was “inactive and 89.1 µM (active)”.

As to `CCCCCn1nc(C(=O)Nc2nccs2)c2ccccc2c1=O`, the Potency entry is “inactive”. As to `CCCn1nc(C(=O)OCC(N)=O)c2ccccc2c1=O`, the Potency result is “inactive”. Consider `O=C(NCc1ccc2c(c1)OCO2)c1cccc(N2CCCN(Cc3ccc(F)cc3)C2=O)c1`, for which the Potency entry is “inactive”. As for `Cc1ccccc1OCc1ccc(-c2nc(C#N)c(N3CCCCC3)o2)o1`, the Potency entry is “inactive”. Regarding `O=C(O)c1ccc(CSc2cccc(Cl)c2)cc1`, the Potency result is “inactive”. Take `CCOc1ccc(-c2csc(-c3ccc(Cl)cc3)n2)cc1`: the Potency entry is “inactive”.

Turning to `CCOC(=O)c1cc(-c2ccc(S(=O)(=O)N3CCN(c4cc(Cl)ccc4C)CC3)s2)on1`, the Potency entry is “inactive”. As to `Cn1nc(C(=O)Nc2ccc(C(F)(F)F)cc2)c2ccccc2c1=O`, the Potency entry was “inactive”. Take `O=C(NCc1coc(-c2cccs2)n1)c1cccc(C(F)(F)F)c1`: the Potency result is “inactive”.

Consider `O=C(CCC1CCCC1)NCCc1cccnc1`, for which the Potency entry was “inactive”. Turning to `Cc1ccc(CNC(=O)c2ccc(=O)[nH]c2)s1`, the Potency result is “inactive”. The result for `Cc1cnc(NC(=O)c2nc(C)n(-c3ccc(Cl)cc3)n2)s1` reads “inactive”; that for `NS(=O)(=O)c1ccc(CCNc2ncnc3c2cnn3-c2ccccc2Cl)cc1`, “inactive”. Consider `COc1ccc(N(CC(=O)N2CCN(C)CC2)S(=O)(=O)c2ccccc2)cc1Cl`, for which the Potency entry was “inactive”.

In the case of `CSc1ccc(Cl)c(C(=O)Nc2ccc(F)c(F)c2)c1`, the Potency result was “inactive”. Take `CCc1nn2c(=O)cc(CN3CCCCC3C)nc2s1` (stereo not given): the Potency entry was “inactive”. In the case of `CN(Cc1ccc(C(C)(C)C)cc1)C(=O)C1CCN(C(=O)/C=C/c2ccccc2)CC1`, the Potency result was “inactive”.

Turning to `C/C(=N/Nc1ccnc2cc(Cl)ccc12)c1cccc(N)c1`, the Potency result was “inactive”.

On to `OC(COCc1ccccc1F)Cn1nnc(-c2cccnc2)n1` (stereo not given), for which the Potency result is “inactive”. Consider `O=C(CCC1CCCCC1)Nc1cccc(F)c1`, for which the Potency result was “inactive”. Take `Fc1cccc(CSc2nnc(-c3ccccc3F)n2C2CC2)c1`: the Potency entry is “inactive”. As for `CNC(=O)C1CCN(Cc2csc(-c3ccc(C(F)(F)F)cc3)n2)CC1`, the Potency result is “inactive”. The result for `COc1ccc(CN(Cc2cc(=O)oc3cc(C)c(C)cc23)C2CC2)cc1` reads “inactive”; that for `CC(C)(C)C(=O)NCCCC(=O)NCc1cccnc1`, “inactive”; that for `Cc1cc2nc(-c3ccccc3)c(-c3ccccc3)nc2cc1C`, “inactive”.

With `O=C(NCc1cccc(OC(F)F)c1)c1ccccc1-n1cnnn1`, the Potency entry was “inactive”. The value for `CNCCC(F)(F)F` was “inactive”; that for `CC(C)(C(=O)Nc1ccc(F)c(NC(=O)C2CC2)c1)c1ccccc1` was “inactive”. Take `CC(C)c1cccc(C(C)C)c1-n1ccnc1`: the Potency result was “inactive”.

For `Cc1ccc(-n2ncc3c(NCCCn4ccnc4)ncnc32)cc1Cl`, the Potency entry was “inactive”.

Consider `Cc1ccc(C)c(OCc2ccc(-c3nc(C#N)c(NC(C)C)o3)o2)c1`, for which the Potency was 70.8 µM (active). In the case of `Cc1cccc(N(CCC(N)=O)C(=O)c2ccc(C#N)cc2)c1`, the Potency result is “inactive”.

As for `CC(c1nc(C(C)(C)C)no1)N(C)Cc1ccc2c(c1)OCO2` (stereo not given), the Potency entry was “inactive”. As for `COc1ccc(C(=O)Oc2ccc(Cl)cc2C)c(OC)c1`, the Potency result is “inactive”. In the case of `O=C(CCn1ccc2ccccc21)N1CCN(S(=O)(=O)c2ccccc2)CC1`, the Potency result was “inactive”. As for `Cc1c(-c2ccccc2)[o+]c2ccccc2c1C#Cc1ccccc1`, the Potency result was “inactive”. In the case of `COCC(=O)N(Cc1cccs1)C1CC1`, the Potency result is “inactive”.

As to `CC(C)(C)C(=O)NCC(=O)O`, the Potency result is “inactive”. For `Cc1ccc(C)c(S(=O)(=O)N2CCN(C(=O)CCc3ncc(-c4ccc(F)cc4F)o3)CC2)c1`, the Potency entry was “inactive”. Turning to `CCC(CC)C(=O)Nc1cccc(F)c1`, the Potency result is “inactive”. Regarding `CC1CCN(C(=O)CSc2nnc(-c3ccco3)n2N)CC1`, the Potency result is “inactive”. Turning to `O=C(c1ccc2c(c1)N(Cc1ccccc1)C(=O)c1ccccc1S2=O)N1CCC2(CC1)OCCO2` (stereo not given), the Potency entry is “inactive”.

For the compound `CCOC(=O)c1noc2nc(C)nc(Nc3ccc(CC)cc3)c12`, the Potency result is “inactive”. On to `CN(C)c1ccc(NC(=O)CCC2CCCC2)cc1`, for which the Potency entry is “inactive”. Take `FC(F)(F)c1cccc(Oc2ncnc3sc(-c4ccccc4)cc23)c1`: the Potency entry was “inactive”.

On to `O=C(CCc1cccs1)NCC1CC1`, for which the Potency entry is “inactive”. For `CC(Oc1ccc(/C=C(/C#N)c2nc3ccccc3[nH]2)cc1)C(=O)O` (stereo not given), the Potency entry was “inactive”. With `O=C(COC(=O)c1cnc2ccccc2n1)NC12CC3CC(CC(C3)C1)C2`, the Potency result was “inactive”. In the case of `COc1ccc(COC(=O)C2CCN(S(=O)(=O)c3c(Cl)cccc3Cl)CC2)cc1F`, the Potency entry was “inactive”. The value for `COc1ccccc1Oc1c(C)oc2cc(OC(=O)c3ccc4c(c3)OCO4)ccc2c1=O` was “inactive”; that for `COc1cccc(NC(=O)C2(C#N)CCCC2)c1` was “inactive”. On to `Cc1cc(=O)oc2c(C)c(OC(C)C(=O)NCCc3ccc(S(N)(=O)=O)cc3)ccc12` (stereo not given), for which the Potency result was “inactive”.

As to `CCCC(=O)Nc1ccccc1N1CCN(Cc2nc3ccccc3n2C)CC1`, the Potency result is “inactive”. On to `CC(=O)c1ccc2[nH]c(C(=O)O)cc2c1`, for which the Potency result was “inactive”. The value for `N#Cc1cccnc1NCCC12CC3CC(CC(C3)C1)C2` was “inactive”; that for `CNc1c(NC(=O)Nc2ccccc2F)c(=O)oc2ccccc12` was “inactive”; that for `COCCNC(=O)CS(=O)Cc1nc(-c2ccc(C)cc2)oc1C` (stereo not given) was “inactive”. Take `O=C(CCc1ccncc1)Nc1ccccc1`: the Potency result is “inactive”. For the compound `CCC(C)Nc1oc(-c2ccc(COc3ccc(Cl)cc3)o2)nc1C#N` (stereo not given), the Potency result is “inactive”. As for `COc1cc(/C=N/O)ccc1O`, the Potency result was “inactive”. In the case of `Cc1scc(C(=O)NCCC2=CCCCC2)c1C`, the Potency result was “inactive”. For `COc1cc(Br)cc2cc(-c3nc(-c4nonc4N)no3)c(=O)oc12`, the Potency entry was “inactive”. The value for `CNC(=O)c1ccc2c(c1)CCCN2C(=O)c1ccc(Cl)cc1` was “inactive”.

Take `O=C(CSc1ncnc2ccccc12)Nc1ccc(Cl)c(C(F)(F)F)c1`: the Potency result was “inactive”.

With `CC(=O)N(Cc1ccc2[nH]ccc2c1)C1CC1`, the Potency entry was “inactive”.

For `COc1ccc(-c2nc3ccccc3o2)cc1NC(=O)c1ccc(Cl)cc1`, the Potency entry is “inactive”. `C/C=C/Cn1c(=O)c2c(nc(-n3nc(C)cc3C)n2CC)n(C)c1=O`: the Potency result is “inactive”. For the compound `O=C(Nc1ccc2nc(SCC(=O)N3CCCc4ccccc43)sc2c1)c1ccc(F)cc1`, the Potency entry was “inactive”. As for `Nc1ccc(C(=O)O)cn1`, the Potency result is “inactive”. Take `Fc1ccc(/C=N/N=C/c2ccc(F)cc2F)c(F)c1`: the Potency result was “inactive”. `CC(C)Cc1nc(NCc2ccncc2)c(C#N)c2c1CCCC2`: the Potency entry was “inactive”.

On to `COc1cc(CNC(=O)C(C)Oc2ccccc2)ccn1` (stereo not given), for which the Potency entry is “inactive”. As for `O=C(CCc1c[nH]c2ccccc12)N1CC=C(c2ccccc2)CC1`, the Potency result is “inactive”.
